Measured values published in PubChem BioAssay AID2073 (Sanford-Burnham Center for Chemical Genomics, 2009).
Hit rate of the full screen: of about 290,000 compounds, about 570 (0.2%) were called active. Another 1% or so got no clear call; they are omitted. Rule as the data show it: active = inhibition mostly above about 51% (no sharp cut-off); inconclusive = no clear call, values can overlap the other calls; inactive = mostly below about 53%. The list comes from a sample in which actives are over-represented; it also holds similar structures and randomly drawn compounds.

Biological target: Voltage-dependent N-type calcium channel subunit alpha-1B (Homo sapiens) (UniProt Q00975)
Sequence (Q00975 whole entry, looked up): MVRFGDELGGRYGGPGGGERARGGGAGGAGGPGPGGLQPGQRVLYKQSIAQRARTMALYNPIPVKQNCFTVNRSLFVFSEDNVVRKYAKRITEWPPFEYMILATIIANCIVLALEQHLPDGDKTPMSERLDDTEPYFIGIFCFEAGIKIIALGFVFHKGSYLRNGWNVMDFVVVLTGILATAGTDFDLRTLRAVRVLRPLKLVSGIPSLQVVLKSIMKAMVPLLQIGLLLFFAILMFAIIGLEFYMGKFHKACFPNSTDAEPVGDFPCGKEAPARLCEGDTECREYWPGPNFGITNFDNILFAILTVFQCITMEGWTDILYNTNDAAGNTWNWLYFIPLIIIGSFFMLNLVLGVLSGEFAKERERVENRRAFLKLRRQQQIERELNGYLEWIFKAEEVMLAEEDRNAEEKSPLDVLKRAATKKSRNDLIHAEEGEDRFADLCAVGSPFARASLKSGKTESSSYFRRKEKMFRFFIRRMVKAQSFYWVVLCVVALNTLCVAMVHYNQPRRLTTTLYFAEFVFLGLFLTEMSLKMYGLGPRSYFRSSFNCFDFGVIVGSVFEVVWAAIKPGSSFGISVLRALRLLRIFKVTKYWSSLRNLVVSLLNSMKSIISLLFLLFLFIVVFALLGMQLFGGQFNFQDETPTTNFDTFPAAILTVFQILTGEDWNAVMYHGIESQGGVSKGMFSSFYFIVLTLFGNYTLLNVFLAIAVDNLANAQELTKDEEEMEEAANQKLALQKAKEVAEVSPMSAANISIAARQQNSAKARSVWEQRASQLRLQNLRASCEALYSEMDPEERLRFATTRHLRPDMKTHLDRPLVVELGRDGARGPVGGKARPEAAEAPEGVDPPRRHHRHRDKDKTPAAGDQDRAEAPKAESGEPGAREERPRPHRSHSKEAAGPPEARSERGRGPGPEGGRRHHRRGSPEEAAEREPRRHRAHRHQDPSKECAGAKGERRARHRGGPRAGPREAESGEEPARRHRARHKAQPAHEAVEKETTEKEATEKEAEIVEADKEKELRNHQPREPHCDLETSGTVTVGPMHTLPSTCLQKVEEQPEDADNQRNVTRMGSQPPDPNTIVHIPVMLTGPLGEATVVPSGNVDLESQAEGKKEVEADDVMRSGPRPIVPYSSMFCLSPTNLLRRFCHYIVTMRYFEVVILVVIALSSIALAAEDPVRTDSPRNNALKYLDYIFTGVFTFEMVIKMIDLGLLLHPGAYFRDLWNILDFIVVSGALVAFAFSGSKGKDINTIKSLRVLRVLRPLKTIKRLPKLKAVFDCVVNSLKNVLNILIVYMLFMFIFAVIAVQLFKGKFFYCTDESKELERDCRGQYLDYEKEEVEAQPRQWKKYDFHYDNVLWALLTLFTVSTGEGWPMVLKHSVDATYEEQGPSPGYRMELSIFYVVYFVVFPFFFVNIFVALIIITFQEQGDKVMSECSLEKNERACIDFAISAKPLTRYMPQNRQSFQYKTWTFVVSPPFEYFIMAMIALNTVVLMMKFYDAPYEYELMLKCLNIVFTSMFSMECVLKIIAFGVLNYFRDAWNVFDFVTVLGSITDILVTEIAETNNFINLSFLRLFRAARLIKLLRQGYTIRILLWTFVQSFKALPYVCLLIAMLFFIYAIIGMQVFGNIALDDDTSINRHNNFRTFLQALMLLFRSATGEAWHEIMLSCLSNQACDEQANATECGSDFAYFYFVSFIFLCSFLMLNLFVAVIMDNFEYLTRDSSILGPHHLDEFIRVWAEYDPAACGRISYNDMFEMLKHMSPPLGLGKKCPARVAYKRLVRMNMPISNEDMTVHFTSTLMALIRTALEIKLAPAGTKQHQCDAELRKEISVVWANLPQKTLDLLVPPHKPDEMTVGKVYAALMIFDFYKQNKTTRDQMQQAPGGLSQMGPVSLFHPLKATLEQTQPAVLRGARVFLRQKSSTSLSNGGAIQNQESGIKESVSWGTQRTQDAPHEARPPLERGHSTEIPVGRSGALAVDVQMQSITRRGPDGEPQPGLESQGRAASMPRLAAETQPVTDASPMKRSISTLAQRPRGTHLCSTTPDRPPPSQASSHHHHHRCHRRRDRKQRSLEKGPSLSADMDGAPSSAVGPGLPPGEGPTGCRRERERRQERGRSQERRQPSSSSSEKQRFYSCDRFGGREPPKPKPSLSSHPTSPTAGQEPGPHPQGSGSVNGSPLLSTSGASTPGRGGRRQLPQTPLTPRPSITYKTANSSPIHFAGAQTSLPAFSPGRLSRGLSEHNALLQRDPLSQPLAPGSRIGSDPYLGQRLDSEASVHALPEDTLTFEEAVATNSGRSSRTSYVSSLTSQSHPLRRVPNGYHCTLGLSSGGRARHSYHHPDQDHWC
Assay: disruptors of CaV2.2 binding to Mint1 – biochemical, HTRF (AID 2073)
Conditions: HTRF protein-protein interaction, Mint1-CaV2.2, at 20 µM, stronger effect = higher value
[1] = measured here: average of repeat tests

Nc1c(Cl)ncnc1N/N=C/c1ccncc1
inhibition: -9.8% (inactive)

CN(C(=O)CC1C(=O)NCCN1Cc1ccccc1F)C1CCOCC1 (stereo not given)
inhibition: 16.3% (inactive)

O=C(CSc1nnc(-c2ccccc2O)o1)Oc1ccc(Br)cc1
inhibition: 3% (inactive)

NS(=O)(=O)c1ccc(NC(=O)COC(=O)c2cnccn2)cc1
inhibition: 51.2% (active)

Clc1cccc(Cl)c1CNc1ccc(N2CCCC2)cc1
inhibition: 31.8% (inactive)

Cc1ccc(N=C2NC(=O)S/C2=C\c2ccco2)cc1
inhibition: 29.6% (inactive)

CCOC(=O)c1cc2c(N)c(C(=O)c3cc(C#N)c(SC)nc3C)sc2nc1C
inhibition: 8.2% (inactive)

CCOC(=O)c1cnn(-c2cc(C)cc(C)c2)c1N
inhibition: 3.5% (inactive)

Cc1ccccc1/C=C1\SC(=S)N(/N=C/c2cc([N+](=O)[O-])ccc2O)C1=O
inhibition: 5.4% (inactive)

FC(F)(F)c1ccccc1NC1=NCCC1
inhibition: 0.7% (inactive)

O=C(OCn1ncc(Cl)c(Cl)c1=O)c1ccc(F)cc1
inhibition: -3% (inactive)

COCCCN1C(=O)C(=O)/C(=C(/O)c2ccc(S(=O)(=O)N3CCCCC3)cc2)C1c1ccc(O)cc1 (stereo not given)
inhibition: 2% (inactive)

O=C(/C=C\c1ccco1)c1ccc(NC(=O)c2ccco2)cc1
inhibition: 68.1% (inactive) | inhibition [1]: 4%

CN(C)C(=O)c1ccc(NC(=O)COc2ccc([N+](=O)[O-])cc2)cc1
inhibition: 5.1% (inactive)

Cc1ccn2c(Nc3ccccc3C)c(-c3ccccn3)nc2c1
inhibition: 15% (inactive)

O=P(c1ccccc1)(c1ccccc1)C(O)c1ccco1 (stereo not given)
inhibition: -0.2% (inactive)

Cc1cccc(NC(=O)CCN2C(=O)C3C4C=CC(C4)C3C2=O)n1 (stereo not given)
inhibition: 22% (inactive)

Clc1ccccc1-c1nnc2sc(-c3ccc(Br)o3)nn12
inhibition: -3.6% (inactive)

CC(C)Cn1c(N)c(C(=O)COC(=O)c2cc(-c3ccco3)nc3ccccc23)c(=O)n(C)c1=O
inhibition: 19.7% (inactive)

Cc1oc(-c2ccc3c(c2)OCCO3)cc1C(=O)NC(CCC(=O)O)C(=O)O (stereo not given)
inhibition: 20.1% (inactive)

COc1ccc(CCNC(=O)C2CC(c3cc(C(F)(F)F)cc(C(F)(F)F)c3)=NO2)cc1 (stereo not given)
inhibition: 0.2% (inactive)

O=C1N=C(N2CCCC2C(=O)O)S/C1=C\c1ccco1 (stereo not given)
inhibition: 95.1% (active)

COc1ccc(C2C(Oc3ccccc3)C(=O)N2c2cc(C)ccc2C)cc1OC (stereo not given)
inhibition: -3.8% (inactive)

CSc1cccc(NC(=O)c2cc(S(=O)(=O)N3CCCC3)cn2C)c1
inhibition: 8.5% (inactive)

CC(C)(C)c1ccc(OCc2ccc(C(=O)N/N=C/c3ccc(O)c(O)c3)cc2)cc1
inhibition: 57.4% (active)

CCOC(=O)c1c(NC(=O)COC)sc(C(C)=O)c1C
inhibition: 6.4% (inactive)

CCCC(=O)N(Cc1cc(=O)[nH]c2ccccc12)c1ccc(C)cc1
inhibition: 14.9% (inactive)

COc1cc(NC(=O)c2ccccc2)c(OC)cc1NC(=O)Cc1cccs1
inhibition: 51.4% (active)

Cc1ccc(-c2csc(C3=C(O)CN(NC(=O)c4ccc([N+](=O)[O-])cc4)C3=N)n2)cc1
inhibition: 25.8% (inactive)

CC(=O)Nc1ccc(NC(=O)COC(=O)c2cnccn2)cc1
inhibition: 15.7% (inactive)

Cc1ccc(N2C(=O)c3ccc(C(=O)O)cc3C2=O)cc1C
inhibition: -1.3% (inactive)

Cc1nn(Cc2noc(C(=O)NCCc3ccccn3)n2)c(C)c1Br
inhibition: 7.3% (inactive)

c1ccc2c(c1)CCN(CCCNc1nc3ccccc3n3cnnc13)C2
inhibition: 50.8% (active)

CCNC(=O)COC(=O)c1ccc(-n2nc(C)cc2C)cc1
inhibition: 5.8% (inactive)

COC(=O)c1ccccc1NC(=O)CN1CCC(NC(=O)c2ccc(C)cc2)CC1
inhibition: -3.1% (inactive)

Cc1cc2nc3c(=O)n(CCc4ccccc4)c(=O)[nH]c3nc2cc1N
inhibition: 36.3% (inactive)

N#C/C(=C\c1ccc(C(=O)O)cc1)c1nc2sc3c(c2c(=O)[nH]1)CCCC3
inhibition: 73.5% (active)

O=S(=O)(/N=C(/Nc1ccccc1)c1ccccc1O)c1ccccc1
inhibition: -7.3% (inactive)

CC1(C)OC(=O)C(=CNc2ccccc2)C(=O)O1
inhibition: -0.4% (inactive)

COc1ccccc1N(CC(=O)N(CC(C)C)CC(C)C)S(=O)(=O)c1cccs1
inhibition: -4.4% (inactive)

COC(=O)C1=C(C)NC(C)=C(C(=O)OCC2CCCO2)C1c1cccc(Br)c1 (stereo not given)
inhibition: 13.6% (inactive)

COc1ccc(C(=O)/C=C/C(=O)N(CC(=O)NC2CCCCC2)Cc2ccccc2OC)c(O)c1
inhibition: 11.5% (inactive)

CCOC(=O)CCCCCN1C(=O)c2cccc3cccc(c23)C1=O
inhibition: -9.7% (inactive)

COCCn1c(SCc2cccnc2)nnc1-c1c[nH]c2ccccc12
inhibition: -0.4% (inactive)

COCCCN=C1NN=C(c2cc(C)n(Cc3ccco3)c2C)CS1
inhibition: 24.8% (inactive)

Cc1ccc2[nH]c(=O)c(C(c3nnnn3CC3CCCO3)N3CCCc4ccccc43)cc2c1 (stereo not given)
inhibition: 94.9% (inactive) | inhibition [1]: 12.5%

COc1ccc(NC(=O)c2cc3c(CO)cnc(C)c3oc2=Nc2cccc(C)c2)c(OC)c1
inhibition: 10.6% (inactive)

COc1ccc(Nc2c(-c3ccc(OC)cc3)nc3cnccn23)cc1
inhibition: -9.1% (inactive)
